Where “and” joins values, the source holds several entries; their conditions need not be identical. Identical values can stand only once. Screen size: about 5,500 compounds; about 2,000 (36%) were called active. Another 18% or so got no clear call; they are omitted. Rule as the data show it: active = normalized growth mostly below about 0.91 (no sharp cut-off); inconclusive = no clear call, values can overlap the other calls; inactive = mostly above about 0.92. Some of the results follow.
Assay: chemical genetic growth profiling, strain panel (AID 1159580);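 also: tested at 20 µM; growth read once vehicle control cultures reached saturation at 30 °C; 1 = growth at the plate median or of vehicle wells; lower values mean less growth of the strain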
Conditions: growth OD

Measured: normalized growth

CN(C)C(=O)Oc1cccc([N+](C)(C)C)c1
inactive: S. cerevisiae deletion strains, locus YJR075W, strain HOC1, stronger effect = lower value 1.02 | S. cerevisiae deletion strains, locus YKL009W, strain mrt4, stronger effect = lower value 0.969 | S. cerevisiae deletion strains, locus YKL068W, stronger effect = lower value 0.988 | S. cerevisiae deletion strains, locus YKL085W, strain MDH1 (second series), stronger effect = lower value 0.985 | S. cerevisiae deletion strains, locus YKL085W, strain MDH1, stronger effect = lower value 0.985 | S. cerevisiae deletion strains, locus YKL160W, strain elf1, stronger effect = lower value 0.996 | S. cerevisiae deletion strains, locus YKL190W, strain CNB1, stronger effect = lower value 1 | S. cerevisiae deletion strains, locus YKR001C, strain vps1, stronger effect = lower value 0.983 | S. cerevisiae deletion strains, locus YKR026C, strain gcn3, stronger effect = lower value 0.984 | S. cerevisiae deletion strains, locus YKR091W, strain srl3, stronger effect = lower value 0.995 | S. cerevisiae deletion strains, locus YLL001W, strain dnm1, stronger effect = lower value 0.988 | S. cerevisiae deletion strains, locus YLL026W, stronger effect = lower value 1 | S. cerevisiae deletion strains, locus YLL041C, strain sdh2, stronger effect = lower value 1.01 | S. cerevisiae deletion strains, locus YLR027C, strain aat2, stronger effect = lower value 0.984 | S. cerevisiae deletion strains, locus YLR039C, strain RIC1, stronger effect = lower value 0.985 | S. cerevisiae deletion strains, locus YLR058C, strain SHM2, stronger effect = lower value 0.996 | S. cerevisiae deletion strains, locus YLR102C, strain apc9, stronger effect = lower value 0.995 | S. cerevisiae deletion strains, locus YLR113W, strain HOG1, stronger effect = lower value 0.989 | S. cerevisiae deletion strains, locus YLR221C, strain rsa3, stronger effect = lower value 0.99 | S. cerevisiae deletion strains, locus YLR258W, strain gsy2, stronger effect = lower value 1 | S. cerevisiae deletion strains, locus YLR262C, strain YPT6 (second series), stronger effect = lower value 1 | S. cerevisiae deletion strains, locus YLR262C, strain YPT6, stronger effect = lower value 1.02 | S. cerevisiae deletion strains, locus YLR268W, strain sec22, stronger effect = lower value 0.956 | S. cerevisiae deletion strains, locus YLR320W, strain mms22, stronger effect = lower value 0.996 | S. cerevisiae deletion strains, locus YLR330W, strain CHS5, stronger effect = lower value 0.982 | S. cerevisiae deletion strains, locus YLR342W, strain FKS1 (second series), stronger effect = lower value 0.998 | S. cerevisiae deletion strains, locus YLR342W, strain FKS1, stronger effect = lower value 1.01 | S. cerevisiae deletion strains, locus YLR357W, strain rsc2, stronger effect = lower value 0.964 | S. cerevisiae deletion strains, locus YLR370C, strain arc18, stronger effect = lower value 1 | S. cerevisiae deletion strains, locus YLR371W, strain rom2, stronger effect = lower value 0.983 | S. cerevisiae deletion strains, locus YLR384C, strain iki3, stronger effect = lower value 1 | S. cerevisiae deletion strains, locus YLR418C, strain cdc73, stronger effect = lower value 0.972 | S. cerevisiae deletion strains, locus YML016C, strain PPZ1, stronger effect = lower value 0.987 | S. cerevisiae deletion strains, locus YML032C, strain rad52, stronger effect = lower value 0.982 | S. cerevisiae deletion strains, locus YML120C, strain ndi1, stronger effect = lower value 0.999 | S. cerevisiae deletion strains, locus YML124C, strain tub3, stronger effect = lower value 0.984 | S. cerevisiae deletion strains, locus YMR058W, strain fet3, stronger effect = lower value 1.01 | S. cerevisiae deletion strains, locus YMR078C, strain ctf18, stronger effect = lower value 0.984 | S. cerevisiae deletion strains, locus YMR125W, strain sto1, stronger effect = lower value 0.976 | S. cerevisiae deletion strains, locus YMR129W, stronger effect = lower value 0.997 | S. cerevisiae deletion strains, locus YMR205C, strain PFK2, stronger effect = lower value 0.994 | S. cerevisiae deletion strains, locus YMR223W, strain ubp8, stronger effect = lower value 0.995 | S. cerevisiae deletion strains, locus YMR231W, strain pep5, stronger effect = lower value 0.999 | S. cerevisiae deletion strains, locus YMR263W, strain SAP30, stronger effect = lower value 0.996 and 1.01 | S. cerevisiae deletion strains, locus YMR307W, strain GAS1, stronger effect = lower value 0.984 and 1.02 | S. cerevisiae deletion strains, locus YNL067W, strain RPL9B, stronger effect = lower value 1.01 | S. cerevisiae deletion strains, locus YNL071W, strain lat1, stronger effect = lower value 1.01 | S. cerevisiae deletion strains, locus YNL153C, strain GIM3, stronger effect = lower value 1.01 | S. cerevisiae deletion strains, locus YNL175C, strain NOP13, stronger effect = lower value 1.01 | S. cerevisiae deletion strains, locus YNL183C, strain NPR1, stronger effect = lower value 0.953 | S. cerevisiae deletion strains, locus YNL197C, strain WHI3, stronger effect = lower value 1.02 | S. cerevisiae deletion strains, locus YNL209W, strain ssb2, stronger effect = lower value 0.994 | S. cerevisiae deletion strains, locus YNL224C, strain SQS1, stronger effect = lower value 1 | S. cerevisiae deletion strains, locus YNL233W, strain BNI4, stronger effect = lower value 0.988 | S. cerevisiae deletion strains, locus YNL248C, strain rpa49, stronger effect = lower value 0.99 | S. cerevisiae deletion strains, locus YNL250W, strain rad50, stronger effect = lower value 0.978 | S. cerevisiae deletion strains, locus YNL271C, strain bni1, stronger effect = lower value 0.983 | S. cerevisiae deletion strains, locus YNL298W, strain CLA4, stronger effect = lower value 0.979 | S. cerevisiae deletion strains, locus YNL307C, strain MCK1, stronger effect = lower value 0.982 | S. cerevisiae deletion strains, locus YNL322C, strain KRE1 (second series), stronger effect = lower value 0.989 | S. cerevisiae deletion strains, locus YNR049C, strain mso1, stronger effect = lower value 0.98 | S. cerevisiae deletion strains, locus YNR052C, strain pop2, stronger effect = lower value 0.982 | S. cerevisiae deletion strains, locus YOL006C, strain TOP1, stronger effect = lower value 1.03 | S. cerevisiae deletion strains, locus YOL012C, strain htz1 1.09 | S. cerevisiae deletion strains, locus YOL147C, strain pex11, stronger effect = lower value 0.985 | S. cerevisiae deletion strains, locus YOR001W, strain rrp6, stronger effect = lower value 0.989 | S. cerevisiae deletion strains, locus YOR061W, strain CKA2, stronger effect = lower value 0.987 | S. cerevisiae deletion strains, locus YOR069W, strain VPS5, stronger effect = lower value 0.986 | S. cerevisiae deletion strains, locus YOR070C, strain gyp1, stronger effect = lower value 1 | S. cerevisiae deletion strains, locus YOR080W, strain dia2, stronger effect = lower value 0.996 | S. cerevisiae deletion strains, locus YOR083W, strain WHI5 (second series), stronger effect = lower value 1.01 | S. cerevisiae deletion strains, locus YOR083W, strain WHI5, stronger effect = lower value 0.998 | S. cerevisiae deletion strains, locus YOR106W, strain vam3, stronger effect = lower value 0.998 | S. cerevisiae deletion strains, locus YOR136W, strain idh2, stronger effect = lower value 0.992 | S. cerevisiae deletion strains, locus YOR144C, strain elg1, stronger effect = lower value 0.994 | S. cerevisiae deletion strains, locus YOR184W, strain ser1, stronger effect = lower value 0.99 | S. cerevisiae deletion strains, locus YOR231W, strain MKK1, stronger effect = lower value 1.02 | S. cerevisiae deletion strains, locus YOR265W, strain rbl2, stronger effect = lower value 0.996 | S. cerevisiae deletion strains, locus YOR270C, strain vph1, stronger effect = lower value 1.03 | S. cerevisiae deletion strains, locus YOR290C, strain snf2, stronger effect = lower value 1.01 | S. cerevisiae deletion strains, locus YOR316C, strain cot1, stronger effect = lower value 0.994 | S. cerevisiae deletion strains, locus YPL051W, strain arl3, stronger effect = lower value 1 | S. cerevisiae deletion strains, locus YPL055C, strain LGE1, stronger effect = lower value 1.02 | S. cerevisiae deletion strains, locus YPL078C, strain atp4, stronger effect = lower value 0.994 | S. cerevisiae deletion strains, locus YPL106C, strain sse1, stronger effect = lower value 0.973 | S. cerevisiae deletion strains, locus YPL240C, strain hsp82, stronger effect = lower value 1 | S. cerevisiae deletion strains, locus YPL241C, strain CIN2, stronger effect = lower value 1 | S. cerevisiae deletion strains, locus YPL256C, strain CLN2, stronger effect = lower value 0.986 | S. cerevisiae deletion strains, locus YPR119W, strain clb2, stronger effect = lower value 0.995 | S. cerevisiae deletion strains, locus YPR141C, strain kar3, stronger effect = lower value 0.978 | S. cerevisiae deletion strains, locus YPR163C, strain tif3, stronger effect = lower value 0.984 | S. cerevisiae deletion strains, locus YPR167C, strain met16, stronger effect = lower value 0.984 | S. cerevisiae deletion strains, strain wtn01, stronger effect = lower value 0.964 | S. cerevisiae strains, strain wild type, stronger effect = lower value 1.01

Reference: PubChem BioAssay AID1159580 (chemical genetic matrix, 2015)
